Our source for the Potency, outcome and max activation values is PubChem BioAssay (Tox21).

Each structure is given as a SMILES string. Values without a mark were called inactive. Results filed as inconclusive are left out. Activity calls are given as the source filed them. Unless noted, calls come from the whole dose curve; as a rule, active = well fitted curve in the direction sought with a large enough effect in the repeat runs; inconclusive = weak or mixed curves; inactive = no such curve, though single readings can be large; an effect the other way counts as inactive or inconclusive.

Assay [1] addresses Progesterone receptor (Homo sapiens) (UniProt P06401). Briefly: qHTS assay to identify small molecule agonists of the progesterone receptor (PR) signaling pathway (AID 1346784; calls by dose curve; note: nearly all actives have a fitted effect of over 30% in size). The method, boiled down: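 HEK 293T PR-UAS-bla reporter cells, 2% charcoal-stripped FBS; 6 hr settle at 37C/5% CO2, compound (DMSO) 16 hr, LiveBLAzer B/G FRET substrate 2 hr RT, fluorescence intensity read.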
(In general: Quantitative high-throughput screening tests each substance at several concentrations.)

For assay [2] the target is unchanged. Briefly: qHTS assay to identify small molecule antagonists of the progesterone receptor (PR) signaling pathway (AID 1346795; active = well fitted inhibition curve with a large enough effect in the signal ratio in the repeat runs, not every such curve was filed as active; the % refers to the signal ratio; note: potency is the fitted concentration of half-maximal effect). The gist of the method:
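Beta-lactamase reporter, HEK293T PR-UAS-bla line; 2% charcoal-stripped FBS; 6 hr pre-incubation, 37C/5% CO2. Compound + R5020 1 nM final, 16 hr. LiveBLAzer B/G FRET substrate, 2 hr RT; fluorescence intensity read.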

A short description of assay [3]: qHTS assay to identify small molecule agonists of the progesterone receptor (PR) signaling pathway - cell viability counter screen (AID 1346799; calls by dose curve; note: nearly all actives have a fitted effect of over 45% in size). The method, boiled down: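 HEK293T PR-UAS-bla, 3,000 cells/well, 2% charcoal-stripped FBS; 6 h settle, compound 16 h at 37C/5% CO2; LiveBLAzer 2 h RT, then CellTiter-Glo 30 min RT, luminescence read.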
The nature of assay [4]: qHTS assay to identify small molecule antagonists of the TGF-beta/Smad signaling pathway - cell viability counter screen (AID 1346824). Note: nearly all actives have a fitted effect of over 50% in size. The method, boiled down:
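SBE-bla HEK 293T cells, incubated overnight, then compound plus 0.25 ng/mL TGF-beta1 (stock added) for 5 hr at 37 C. Viability was read in the same wells by CellTiter-Glo luminescence after 30 min at room temperature.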

Assay [5] is described as follows: qHTS assay to identify small molecule agonists of the TGF-beta/Smad signaling pathway - cell viability counter screen (AID 1346829). Note: top concentration of the series differs between compounds; nearly all actives have a fitted effect of over 45% in size. The method, boiled down:
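In parallel with the Smad reporter read, viability of HEK 293T cells stably carrying SBE-bla is quantified by ATP luminescence following 5 hr compound treatment.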

Assay [6] in a line: qHTS assay to identify small molecule agonists of the TGF-beta/Smad signaling pathway (AID 1346859; active = well fitted activation curve with a large enough effect in the signal ratio in the repeat runs, not every such curve was filed as active; the % refers to the signal ratio; note: series mostly up to about 77 µM). The method, boiled down: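 Read-out: fluorescence at 460 and 530 nm (405 nm excitation) after a 2 hr room-temperature incubation with beta-lactamase FRET substrate. SBE-bla HEK 293T cells had been treated with test compounds for 5 hr at 37 C.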
Assay [7] addresses Thyrotropin-releasing hormone receptor (Homo sapiens) (UniProt P34981). Briefly: qHTS assay to identify small molecule antagonists of the thyrotropin-releasing hormone receptor (TRHR) signaling pathway (AID 1346877; active = well fitted inhibition curve with a large enough effect in the repeat runs, not every such curve was filed as active; note: series mostly up to about 51 µM). The method, boiled down:
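Overnight-plated (18 h, 37 °C) HEK293 cells expressing TRHR were dye-loaded 2 h, treated with compound, then stimulated with TRH at 1 nM final. Fluorescence intensity was captured every second for 3 min.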

Assay [8] shares this target. Nature of the assay: qHTS assay to identify small molecule agonists of the thyrotropin-releasing hormone receptor (TRHR) signaling pathway (AID 1346891; calls by dose curve;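 note: HEK293 cells expressing TRHR with calcium dye readout; series mostly up to about 58 µM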). The gist of the method: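 HEK293/TRHR cells, 1500 per well, 18 h 37 °C; Ca dye 2 h 37 °C; pin-tool compound addition (agonist mode); kinetic fluorescence 3 min, 1 s reads; 15 concentrations, triplicate.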
Assay [9] can be described thus: Human pregnane X receptor (PXR) small molecule agonists, qHTS cell viability counter screen (AID 1346977). Note: nearly all actives have a fitted effect of over 50% in size. The method, boiled down:
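Fluorescence read-out (CellTiter-Fluor) of viability in PXR-Luc HepG2 cells, multiplexed with the luciferase agonist read. Compounds in DMSO added after 5hr plating; 24hr total exposure at 37C, 5% CO2.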

A short description of assay [10]: Caspase-3/7 induction in HepG2 cells by small molecules, qHTS assay (AID 1346978). Note: nearly all actives have a fitted effect of over 15% in size. The gist of the method:
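Wild-type HepG2 cells, 2,000/well, settled 5 hr at 37 C and 5% CO2, then compound-treated for 17 hr; caspase-3/7 activity read by luminescent Caspase-Glo 3/7 after 30 min at room temperature.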

Assay [11] in a line: Caspase-3/7 induction in CHO-K1 cells by small molecules, qHTS cell viability counter screen (AID 1346979). Note: nearly all actives have a fitted effect of over 35% in size. The gist of the method:
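CHO-K1 wt, 1,500 cells/well; 5hr pre-incubation 37C/5% CO2; compound pin transfer (DMSO); 16hr exposure; CellTiter-Fluor added, 1hr, fluorescence read.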

The nature of assay [12]: Caspase-3/7 induction in CHO-K1 cells by small molecules, qHTS assay (AID 1346980). Note: nearly all actives have a fitted effect of over 15% in size. The method, boiled down: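 Wild-type CHO-K1 cells exposed to compounds for 17hr at 37 C, 5% CO2. Caspase-3/7 activity then measured by Caspase-Glo 3/7 luminescence after 30min at room temperature.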
Assay [13] in a line: Caspase-3/7 induction in HepG2 cells by small molecules, qHTS cell viability counter screen (AID 1346981). Note: series mostly up to about 92 µM; nearly all actives have a fitted effect of over 30% in size. The gist of the method:
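Treatment of HepG2 cells with DMSO-delivered compounds ran 16 hr at 37 C following a 5-hr pre-incubation of 2,000 cells/well. CellTiter-Fluor fluorescence, read after 1 hr, served as the viability measure in a qHTS format.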

The target of assay [14] is Nuclear receptor subfamily 1 group I member 2 (Homo sapiens) (UniProt O75469). Nature of the assay: Human pregnane X receptor (PXR) small molecule agonists, qHTS assay (AID 1346982). Note: nearly all actives have a fitted effect of over 35% in size. Note: potency is the fitted concentration of half-maximal effect. The gist of the method:
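Stable HepG2 line reporting PXR-mediated CYP3A4 expression via luciferase. Treatment: 24 hr with compounds in DMSO at 37 C. Detection: ONE-Glo luminescence.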

Assay [15] concerns the target Nuclear receptor subfamily 1 group I member 2 (Rattus norvegicus) (UniProt Q9R1A7). Briefly: Rat pregnane X receptor (rPXR) activation by small molecules, qHTS assay (AID 1346983). Note: nearly all actives have a fitted effect of over 20% in size. Particulars: rPXR luciferase reporter cells, One-Glo luminescence, 24 h; max activation: hits give high values. The gist of the method:
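Cell-based rPXR activation assay: rPXR cells, 2,000 per well, rested 5hr at 37 C, then exposed to compounds in DMSO for 24 hr at 37 C. Luciferase activity read by One-Glo luminescence after 30 min at room temperature.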

The target of assay [16] is Nuclear receptor subfamily 1 group I member 2 (Homo sapiens) (UniProt O75469). Briefly: CYP3A4 induction through human pregnane X receptor (PXR) by small molecules, qHTS assay (AID 1346984). Note: nearly all actives have a fitted effect of over 40% in size. The method, boiled down:
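After 24 h at 37C with compound, DPX-2 cells (HepG2, co-transfected PXR response element and CYP3A4 promoter-luciferase) got 3uM final P450-Glo Luciferin-IPA for 3 h; One-Glo luminescence followed.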

Assay [17] can be described thus: qHTS assay to identify small molecule agonists of the estrogen receptor alpha (ER-alpha) signaling pathway in the presence of an antagonist - cell viability counter screen (AID 1259386).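 Note: series mostly up to about 92 µM; cells exposed to compounds for 22 h at 37 °C before the viability read; nearly all actives have a fitted effect of over 30% in size.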 The gist of the method: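 The test measures whether compounds kill ER-alpha reporter cells (VM7Luc4E2) under antagonist co-treatment (ICI-182,780, 10.0nM). Fluorescence from CellTiter-Fluor is read after a 22hr exposure.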

A short description of assay [18]: qHTS assay to identify small molecule antagonists of the progesterone receptor (PR) signaling pathway - cell viability counter screen (AID 1346798). Note: series mostly up to about 92 µM; nearly all actives have a fitted effect of over 50% in size. The method, boiled down:
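Luminescence readout (CellTiter-Glo, 30 min, RT) of viability in PR-UAS-bla HEK293T cells exposed to compound and R5020 agonist for 16 hr at 37C, 5% CO2; run in the same wells as the beta-lactamase reporter read.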
% is set by controls: 0 for no effect and ±100 for the full control effect.

Nuclear receptor subfamily 1 group I member 2 (Homo sapiens), sequence (O75469 whole entry, looked up): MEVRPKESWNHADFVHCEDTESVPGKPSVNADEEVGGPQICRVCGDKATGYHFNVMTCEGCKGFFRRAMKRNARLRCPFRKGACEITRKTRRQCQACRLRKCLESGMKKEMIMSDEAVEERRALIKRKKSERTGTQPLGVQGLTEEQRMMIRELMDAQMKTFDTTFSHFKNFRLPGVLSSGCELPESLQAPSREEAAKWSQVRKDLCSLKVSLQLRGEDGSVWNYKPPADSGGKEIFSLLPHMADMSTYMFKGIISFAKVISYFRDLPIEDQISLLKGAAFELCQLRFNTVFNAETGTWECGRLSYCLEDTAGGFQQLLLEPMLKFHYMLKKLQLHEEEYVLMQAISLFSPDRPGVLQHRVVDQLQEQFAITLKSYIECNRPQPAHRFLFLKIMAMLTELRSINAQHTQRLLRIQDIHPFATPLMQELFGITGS
Thyrotropin-releasing hormone receptor (Homo sapiens), sequence (P34981 whole entry, looked up): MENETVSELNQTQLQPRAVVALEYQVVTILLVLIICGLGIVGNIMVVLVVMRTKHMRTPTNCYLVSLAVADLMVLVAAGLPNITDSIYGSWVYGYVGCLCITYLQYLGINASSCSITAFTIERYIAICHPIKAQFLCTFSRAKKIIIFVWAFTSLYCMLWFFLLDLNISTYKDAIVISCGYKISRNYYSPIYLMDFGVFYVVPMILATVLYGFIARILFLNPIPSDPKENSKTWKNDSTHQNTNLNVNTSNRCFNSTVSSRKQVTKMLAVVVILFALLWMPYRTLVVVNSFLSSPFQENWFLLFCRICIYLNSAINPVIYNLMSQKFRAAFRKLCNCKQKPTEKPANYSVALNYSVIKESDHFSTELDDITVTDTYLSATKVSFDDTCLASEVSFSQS
Progesterone receptor (Homo sapiens), sequence (P06401 whole entry, looked up): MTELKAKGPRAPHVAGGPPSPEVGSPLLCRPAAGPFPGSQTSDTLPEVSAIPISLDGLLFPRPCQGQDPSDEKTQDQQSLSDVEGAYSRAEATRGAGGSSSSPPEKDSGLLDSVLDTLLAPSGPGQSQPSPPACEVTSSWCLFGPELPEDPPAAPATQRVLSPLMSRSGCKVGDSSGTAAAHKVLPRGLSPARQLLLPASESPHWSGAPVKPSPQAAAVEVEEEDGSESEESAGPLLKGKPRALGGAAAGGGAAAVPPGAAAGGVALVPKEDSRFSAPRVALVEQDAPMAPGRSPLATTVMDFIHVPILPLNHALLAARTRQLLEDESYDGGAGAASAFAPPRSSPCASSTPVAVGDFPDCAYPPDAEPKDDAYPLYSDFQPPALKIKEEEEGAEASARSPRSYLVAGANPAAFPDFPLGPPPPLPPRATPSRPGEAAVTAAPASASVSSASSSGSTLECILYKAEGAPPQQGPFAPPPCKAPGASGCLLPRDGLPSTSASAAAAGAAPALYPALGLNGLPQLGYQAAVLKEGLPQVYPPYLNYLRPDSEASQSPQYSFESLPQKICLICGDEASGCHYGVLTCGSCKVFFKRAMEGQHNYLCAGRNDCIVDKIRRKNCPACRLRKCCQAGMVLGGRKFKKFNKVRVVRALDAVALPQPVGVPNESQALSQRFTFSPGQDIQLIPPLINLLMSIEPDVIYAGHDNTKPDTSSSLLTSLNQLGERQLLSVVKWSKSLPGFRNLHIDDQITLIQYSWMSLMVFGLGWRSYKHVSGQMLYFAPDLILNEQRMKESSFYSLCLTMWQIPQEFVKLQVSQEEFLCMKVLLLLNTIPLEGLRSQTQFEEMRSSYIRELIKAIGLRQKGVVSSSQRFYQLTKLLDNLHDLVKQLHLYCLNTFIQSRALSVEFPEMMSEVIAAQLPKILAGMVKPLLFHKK
Nuclear receptor subfamily 1 group I member 2 (Rattus norvegicus), sequence (Q9R1A7 whole entry, looked up): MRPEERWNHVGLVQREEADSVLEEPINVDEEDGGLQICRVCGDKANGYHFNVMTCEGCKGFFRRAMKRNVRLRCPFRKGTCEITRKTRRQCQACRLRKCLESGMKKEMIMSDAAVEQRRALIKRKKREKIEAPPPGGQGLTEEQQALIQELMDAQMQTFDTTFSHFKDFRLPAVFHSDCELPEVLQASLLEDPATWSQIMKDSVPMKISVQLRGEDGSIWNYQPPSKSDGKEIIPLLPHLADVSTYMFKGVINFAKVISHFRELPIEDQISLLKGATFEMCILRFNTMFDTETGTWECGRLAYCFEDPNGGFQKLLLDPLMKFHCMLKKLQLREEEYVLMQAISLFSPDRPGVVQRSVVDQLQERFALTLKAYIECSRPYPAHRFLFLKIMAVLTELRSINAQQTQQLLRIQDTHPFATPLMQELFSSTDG

On to `CC(C)[C@H](N)C(=O)OCCOCn1cnc2c(=O)[nH]c(N)nc21`, for which the Potency result in assay [1], in assay [2], in [3], in [9], in assay [11] and in [14] was “inactive” in each case. In addition, the Potency result in [16] is “inactive”. The call in [4], in assay [5], in assay [6], in [7], in assay [8] and in assay [10] was inactive. Also, the call in assay [12] and in assay [13] was inactive. In addition, the max activation in [15] was -4.04%.
As for `O=C1C(CCS(=O)c2ccccc2)C(=O)N(c2ccccc2)N1c1ccccc1` (stereo not given), the result in assay [17], in assay [5], in assay [6], in [7], in assay [8] and in assay [10] was inactive. The result in assay [12] and in [13] was inactive. The Potency entry in assay [1], in assay [18], in assay [3], in assay [9] and in [11] was “inactive” throughout. Besides, the max activation in assay [15] was -2.19%.
As to `C/C=C1\C(=O)C[C@H]2[C@@H]3CCC4=CC(=O)CC[C@]4(C)[C@H]3CC[C@]12C`, the outcome in assay [17], in [4], in [5], in [10], in assay [12] and in assay [13] was inactive. Further, the Potency entry in assay [9] was “inactive”.
For the compound `CCn1c(=O)c2c(nc(/C=C/c3ccc(OC)c(OC)c3)n2C)n(CC)c1=O`, the result in assay [17], in [5], in [6], in assay [7], in [8] and in assay [10] was inactive. In addition, the call in [12] and in assay [13] was inactive. Moreover, the Potency entry in assay [1] and in assay [9] was “inactive” in each case. Moreover, in assay [14], the Potency was 26.6 µM (active).
With `O=C(O)C(O)[C@H](O)[C@@H](O)[C@H](O)[C@H](O)CO` (stereo not given in full), the Potency entry in assay [2], in assay [9], in assay [11] and in assay [14] was “inactive” in each case. Besides, the compound was called inactive in assay [4], in [5], in assay [6], in assay [10], in assay [12] and in assay [13].
Consider `O=[N+]([O-])c1ccc(Oc2ccc([N+](=O)[O-])cc2)cc1`, for which the result in [17], in assay [4], in assay [5], in assay [6], in assay [10] and in assay [12] was inactive. Moreover, the result in assay [13] was inactive. The Potency result in [1], in assay [9], in assay [11] and in [14] was “inactive” in each case.
On to `OCCCCCCO`, for which the result in assay [17], in assay [4], in assay [5], in assay [6], in [7] and in assay [8] was inactive. In addition, the outcome in assay [10], in assay [12] and in assay [13] was inactive. The Potency result in [9], in assay [11] and in [14] was “inactive” in each case.
In the case of `CC(=O)N[C@@H](CCC(N)=O)C(=O)O`, the Potency result in assay [1], in assay [2], in [3], in [9], in assay [11] and in [14] was “inactive” throughout. In addition, the compound was classed as inactive in assay [4], in assay [5], in assay [6], in [7], in [8] and in assay [10]. The call in assay [12] and in assay [13] was inactive.
In the case of `CSc1nc(NC2CC2)nc(NC(C)(C)C)n1`, the Potency entry in [1], in assay [18], in [3], in assay [9] and in [11] was “inactive” throughout. The Potency in [2] is 61.1 µM (active); in assay [14], 21.7 µM (active). For the same compound, the outcome in [4], in assay [5], in assay [6], in [10] and in assay [12] was inactive.
Consider `C(=C(c1ccccc1)c1ccccc1)c1ccccc1`, for which the result in assay [17], in assay [4], in [5], in [6], in [7] and in assay [8] was inactive. In addition, the compound was classed as inactive in assay [10], in assay [12] and in [13]. Besides, the Potency result in [1], in assay [18], in assay [9] and in assay [11] was “inactive” throughout.
